Where “and” joins values, the source holds several entries; their conditions need not be identical. Equal values may be shown once. The panel holds about 83,000 compounds, 20% with a hit somewhere; the sample as a whole holds those more often.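 The endpoint reported here, percent growth, reads 100 for growth as untreated, 0 for no net growth and -100 for all cells dead.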 Calls of active or inactive are those of the source. Rule for the calls: active = growth percent below 10; inactive = the rest.
What follows are molecules tested on MDA-MB-468 breast (assay: NCI-60 one-dose screen, 48 h (100 = growth as untreated, 0 = no growth, -100 = all killed)). Settings: 10 µM unless noted.

Structure (SMILES) | growth
O=C(NCCNC(=O)Oc1cccc2ccccc12)Oc1cccc2ccccc12 | 103% (inactive)
O=C1C=CC(=O)N1c1ccccn1 | 114% (inactive)
O=C(NC1CCC(Br)CC1)C1CCCC(S(=O)(=O)NC2CCCCC2)C1 (stereo unspecified) | -3.64% [25 µM] (active)
Clc1nc(-c2cccnc2)nc2sc3c(c12)CCCCCC3 | 95.1% (inactive)
Nc1nc(Cl)nc2c1ncn2C1OC(CO)C(O)C1O (stereo unspecified) | 124% (inactive) and 94.5% (inactive)
Cc1c(O)cccc1O | 117% (inactive)
COc1ccc(-c2cc(-c3cc4ccccc4oc3=O)n(-c3ccccc3)n2)cc1 | 87.3% (inactive)
O=Cc1ccc(O)c(O)c1 | 93.4% (inactive)
COc1cc2nc(-c3ccc(C(F)(F)F)cc3)cc(OCCN3CCCC3)c2cc1OC | 89.4% (inactive)
Nc1nc2c([nH]1)c1[nH]c3ccccc3c1c1[nH]c3ccccc3c21 | -57.2% (active)
O=C(Nc1ccccc1)C(CCCCN1C(=O)c2ccccc2C1=O)N1C(=O)c2ccccc2C1=O (stereo unspecified) | 103% (inactive)
CC1(C)CC2(C)OC2C2(C1)N=NC(=Nc1ccccc1)O2 (stereo unspecified) | -15.6% (active)
CCN(c1ccc(Cl)cc1)c1nc(-c2ccc([N+](=O)[O-])cc2)cs1 | 83.8% (inactive)
CCc1cccc2c3c(sc12)C(c1ccc(OC)cc1)C(C#N)=C(/N=C/c1ccc(Cl)cc1)O3 (stereo unspecified) | -6.83% (active)
Cc1ccc(C(=NN=C(N)N)c2ccc(C)cc2)cc1 | -42.5% (active)
CC/C=C\C/C=C\C[C@H](O)C/C=C1/C(=O)C=C[C@@H]1C/C=C\CCCC(=O)O | 23.5% (inactive)

Source: PubChem BioAssay (NCI)
